Counter-ions that a name gives are not always drawn. ± gives the uncertainty stated by the source.
Tested on: NCC-PMP1-C1
Experiment: cell viability relative to DMSO control; higher = less growth inhibition
Settings: 10 µM; 72 h
Procedure: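 NCC-PMP1-C1 pseudomyxoma peritonei cells were seeded in 384-well plates coated with Matrigel and MEF (1e4 cells). Viability was read after 72 h by CCK-8 and expressed as % of the DMSO control, mean ± SD of duplicates.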

SMILES | cell viability [%]
COc1c2ccoc2cc2oc(=O)ccc12 [Bergapten] | 87.3 ± 5
Cc1ccc(-n2[nH]c(C)c(N=Nc3cccc(-c4cccc(C(=O)O)c4)c3O)c2=O)cc1C [Eltrombopag Olamine] | 113 ± 3.3
Cc1ccc(Nc2nccc(N(C)c3ccc4c(C)n(C)nc4c3)n2)cc1S(N)(=O)=O | 72.5 ± 0.73
C/C=C1\NC(=O)[C@H]2CSSCC/C=C/[C@H](CC(=O)N[C@H](C(C)C)C(=O)N2)OC(=O)[C@H](C(C)C)NC1=O [Romidepsin (FK228, Depsipeptide)] | 22.2 ± 22
CN(N=O)C(=O)NC1C(O)OC(CO)C(O)C1O (stereo not given) [Streptozotocin (STZ)] | 111 ± 3.5
COc1ccc2c(c1OC)C(=O)O[C@@H]2[C@H]1c2c(cc3c(c2OC)OCO3)CCN1C [Noscapine HCl] | 90.5 ± 4.2
CC(=O)OCC(CCn1cnc2cnc(N)nc21)COC(C)=O [Famciclovir] | 94.3 ± 12
COc1cc([C@@H]2c3cc4c(cc3[C@@H](O[C@@H]3O[C@@H]5CO[C@@H](c6cccs6)O[C@H]5[C@H](O)[C@H]3O)[C@H]3COC(=O)[C@H]23)OCO4)cc(OC)c1O [Teniposide] | 13.5 ± 1.5
Cc1c2oc3c(C)ccc(C(=O)N[C@@H]4C(=O)N[C@H](C(C)C)C(=O)N5CCC[C@H]5C(=O)N(C)CC(=O)N(C)[C@@H](C(C)C)C(=O)O[C@@H]4C)c3nc-2c(C(=O)N[C@@H]2C(=O)N[C@H](C(C)C)C(=O)N3CCC[C@H]3C(=O)N(C)CC(=O)N(C)[C@@H](C(C)C)C(=O)O[C@@H]2C)c(N)c1=O [Actinomycin D] | 8.77 ± 0.95
CCC(C)n1ncn(-c2ccc(N3CCN(c4ccc(OCC5COC(Cn6cncn6)(c6ccc(Cl)cc6Cl)O5)cc4)CC3)cc2)c1=O (stereo not given) [Itraconazole] | 81.9 ± 2.1
CC(C)C[C@H](NC(=O)[C@H](Cc1ccccc1)NC(=O)c1cnccn1)B(O)O [Bortezomib (PS-341)] | -0.129 ± 0.47
CN(C)C/C=C/C(=O)Nc1cc2c(Nc3ccc(F)c(Cl)c3)ncnc2cc1O[C@H]1CCOC1 [Afatinib (BIBW2992)] | 12.4 ± 2.3
COc1cc2nccc(Oc3ccc(NC(=O)C4(C(=O)Nc5ccc(F)cc5)CC4)cc3)c2cc1OC | 48.9 ± 2.8
CC[C@]1(O)C[C@@H]2CN(CCc3c([nH]c4ccccc34)[C@@](C(=O)OC)(c3cc4c(cc3OC)N(C)[C@H]3[C@@](O)(C(=O)OC)[C@H](OC(C)=O)[C@]5(CC)C=CCN6CC[C@]43[C@@H]65)C2)C1 [Vinblastine sulfate] | 43.6 ± 2.9
CN(CCOc1ccc(CC2SC(=O)NC2=O)cc1)c1ccccn1 (stereo not given) [Rosiglitazone] | 101 ± 3.3
N#CC[C@H](C1CCCC1)n1cc(-c2ncnc3[nH]ccc23)cn1 | 83.6 ± 8.2
COc1cc([C@@H]2c3cc4c(cc3[C@@H](O[C@@H]3O[C@@H]5CO[C@@H](C)O[C@H]5[C@H](O)[C@H]3O)[C@H]3COC(=O)[C@H]23)OCO4)cc(OC)c1O [Etoposide] | 61.1 ± 1.9
FC(F)(F)c1ccc(CNc2ccc(Cc3c[nH]c4ncc(Cl)cc34)cn2)cn1 [Pexidartinib (PLX3397)] | 63.2 ± 6
Nc1nc(F)nc2c1ncn2[C@@H]1O[C@H](COP(=O)(O)O)[C@@H](O)[C@@H]1O [Fludarabine Phosphate] | -11.4 ± 1.5
CC/C(=C(/CC)c1ccc(O)cc1)c1ccc(O)cc1 [Diethylstilbestrol] | 121.2 ± 0.53

SMILES | cell viability [%]
Cc1cccc(N(C)C(=S)Oc2ccc3ccccc3c2)c1 [Tolnaftate] | 101 ± 19
Nc1nc2[nH]cnc2c(=S)[nH]1 [Thioguanine] | 88.9 ± 9.4
CC(=O)O[C@H]1C(=O)[C@@]2(C)[C@H]([C@H](OC(=O)c3ccccc3)[C@]3(O)C[C@H](OC(=O)[C@H](O)[C@@H](NC(=O)c4ccccc4)c4ccccc4)C(C)=C1C3(C)C)[C@]1(OC(C)=O)CO[C@@H]1C[C@@H]2O [Paclitaxel] | 81.6 ± 12
C#CCC(Cc1cnc2nc(N)nc(N)c2n1)c1ccc(C(=O)N[C@@H](CCC(=O)O)C(=O)O)cc1 (stereo not given in full) [Pralatrexate] | 104 ± 9.8
CN(C)C/C=C/C(=O)Nc1cc2c(Nc3ccc(F)c(Cl)c3)ncnc2cc1O[C@H]1CCOC1 [Afatinib (BIBW2992) Dimaleate] | 29.3 ± 2.4
CS(=O)(=O)OCCCCOS(C)(=O)=O [Busulfan] | 121 ± 7.5
CNC(=O)c1cc(Oc2ccc(NC(=O)Nc3ccc(Cl)c(C(F)(F)F)c3)c(F)c2)ccn1 [Regorafenib (BAY 73-4506)] | 147 ± 11
S=c1[nH]cnc2nc[nH]c12 [Mercaptopurine (6-MP)] | -6.45
CC#CCn1c(N2CCC[C@@H](N)C2)nc2c1c(=O)n(Cc1nc(C)c3ccccc3n1)c(=O)n2C [Linagliptin] | 94.5 ± 11
CC(C)(C)c1cc(NC(=O)Nc2ccc(-c3cn4c(n3)sc3cc(OCCN5CCOCC5)ccc34)cc2)no1 [Quizartinib (AC220)] | 78.9
Oc1ncnc2[nH]ncc12 [Allopurinol] | 123 ± 13
Cc1cn(-c2cc(NC(=O)c3ccc(C)c(Nc4nccc(-c5cccnc5)n4)c3)cc(C(F)(F)F)c2)cn1 [Nilotinib (AMN-107)] | 70.1 ± 16
CNC(=O)c1cc(Oc2ccc(NC(=O)Nc3ccc(Cl)c(C(F)(F)F)c3)cc2)ccn1 [Sorafenib Tosylate] | 148 ± 14
O=C(CCBr)N1CCN(C(=O)CCBr)CC1 [Pipobroman-D8] | 84 ± 7.7
CC(=O)O[C@@]12CO[C@@H]1C[C@H](O)[C@@]1(C)C(=O)[C@H](O)C3=C(C)[C@@H](OC(=O)[C@H](O)[C@@H](NC(=O)OC(C)(C)C)c4ccccc4)C[C@@](O)([C@@H](OC(=O)c4ccccc4)[C@H]21)C3(C)C [Docetaxel] | 72.1 ± 2.1
COc1cc(N2CCC(N3CCN(C)CC3)CC2)ccc1Nc1ncc(Cl)c(Nc2ccccc2S(=O)(=O)C(C)C)n1 | 38.3 ± 2.1
O=C1c2c(O)ccc(O)c2C(=O)c2c(NCCNCCO)ccc(NCCNCCO)c21 [Mitoxantrone 2HCl] | 2.67 ± 1.1
C/C(=C\c1csc(C)n1)[C@@H]1C[C@@H]2O[C@]2(C)CCC[C@H](C)[C@H](O)[C@@H](C)C(=O)C(C)(C)[C@@H](O)CC(=O)N1 | 73.7 ± 4.9
O=C(c1ccc(OCCN2CCCCC2)cc1)c1c(-c2ccc(O)cc2)sc2cc(O)ccc12 [Raloxifene HCl] | 92.9 ± 5.5
CCN1CCN(c2ccc(Nc3cc(N(C)C(=O)Nc4c(Cl)c(OC)cc(OC)c4Cl)ncn3)cc2)CC1 | 56.5 ± 0.47

— the supplement of paper PMC8877412
